The record followed here is PubChem BioAssay AID1529 (NMMLSC, 2009).

The whole screen tested about 290,000 compounds, of which about 4,200 (1.4%) were called active. Many of the other results were omitted from the sample, so actives are more common in it than they were. Values without a mark were called inactive.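 Rule for the calls: active = binding response more than 3 SD above or below the average of its plate-row segment, actives on both sides; inconclusive = wells at one plate position flagged as instrument error; inactive = the rest.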

This assay deals with Mitogen-activated protein kinase kinase kinase 3 (Homo sapiens) (UniProt Q99759). Description: compounds raising or lowering MEK5 association with MEKK3 PB1 – biochemical, wildtype MEKK3, multiplex bead flow cytometry, Alexa488-MEK5, primary screen (AID 1529).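 Note: Alexa488 bead fluorescence after subtracting the streptavidin-only scavenger bead signal.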 To be noted: bead-based flow cytometry, Alexa488-MEK5 binding to MEKK3; at 10 µM; actives lie on both sides; 0 = blocked by unlabeled MEK5, 100 = vehicle. (In flow cytometry, cells or beads pass a laser one at a time.)
Sequence of Mitogen-activated protein kinase kinase kinase 3 (Homo sapiens) (Q99759 whole entry, looked up): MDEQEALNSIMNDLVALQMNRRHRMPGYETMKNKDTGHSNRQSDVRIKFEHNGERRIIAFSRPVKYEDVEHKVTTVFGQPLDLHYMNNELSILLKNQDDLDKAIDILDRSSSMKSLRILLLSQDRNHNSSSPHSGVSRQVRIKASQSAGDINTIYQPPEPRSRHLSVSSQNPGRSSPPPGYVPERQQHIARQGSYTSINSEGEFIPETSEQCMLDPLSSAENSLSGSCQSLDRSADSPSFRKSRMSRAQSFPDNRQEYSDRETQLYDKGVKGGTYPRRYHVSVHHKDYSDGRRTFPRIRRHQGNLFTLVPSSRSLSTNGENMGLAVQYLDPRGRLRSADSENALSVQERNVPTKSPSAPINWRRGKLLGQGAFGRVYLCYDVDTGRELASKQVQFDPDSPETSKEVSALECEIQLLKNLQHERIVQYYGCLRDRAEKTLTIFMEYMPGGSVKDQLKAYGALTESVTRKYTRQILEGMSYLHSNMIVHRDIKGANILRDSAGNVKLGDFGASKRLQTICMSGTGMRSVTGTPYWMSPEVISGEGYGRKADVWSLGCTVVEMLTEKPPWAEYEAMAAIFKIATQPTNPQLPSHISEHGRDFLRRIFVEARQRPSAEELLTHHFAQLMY
On to `O=S(=O)(c1cccc(Cn2nnc(-c3ccc(F)cc3)n2)c1)N1CCOCC1`, for which the binding response (% of control) is 103%.

In the case of `Cc1cc(C(=O)NCCCc2ccccc2)no1`, the binding response (% of control) is 99%. Take `COC(=O)c1c(NC(=O)COC(=O)[C@@H](NS(=O)(=O)c2ccccc2)C(C)C)sc2c1CCC2`: the binding response (% of control) is 2% [inhibitor] (active).

As for `O=C(/C=C/c1ccco1)NC(=S)Nc1ccccc1Br`, the binding response (% of control) was 102%. On to `O=c1cc(N2CCN(Cc3ccccc3)CC2)c(-c2ccccc2)n[nH]1`, for which the binding response (% of control) was 101%. As to `Cc1cc(=O)oc2c3c(cc(OCC(=O)N[C@H](C(=O)O)c4ccccc4)c12)OC(C)(C)CC3`, the binding response (% of control) was 97%. `COc1ccc(NC(=O)N2CCCC(C(=O)Nc3ccccc3OC)C2)cc1` (configuration not stated): the binding response (% of control) was 100%. On to `O=C(N/N=C/c1cccnc1)c1cc2ccccc2cc1O`, for which the binding response (% of control) was 99%. For the compound `COc1cc(CC(=O)N/N=C/c2ccccc2)c([N+](=O)[O-])cc1OC`, the binding response (% of control) is 134% (active). `CC(=O)NCCNC(=O)c1cc(-c2cccc3ccccc23)nc2ccccc12`: the binding response (% of control) was 102%.

As for `COc1ccc(Cl)cc1-n1c(C)cc(C(=O)OCC(=O)N2CC(=O)Nc3ccccc32)c1C`, the binding response (% of control) is 105%. Consider `CC(C)C(=O)N1c2ccccc2NC2=C(C(=O)CCC2)C1c1ccc(N(C)C)cc1` (configuration not stated), for which the binding response (% of control) was 129% (active). In the case of `COc1cc(/C=N/NC(=O)CNC(=O)c2ccncc2)ccc1OC(C)=O`, the binding response (% of control) was 105%. On to `CCn1c(NC(=O)c2ccccc2)c(-c2cccs2)c(=O)c2ccccc21`, for which the binding response (% of control) was 82% [inhibitor] (active). Take `COC(=O)[C@@H]1CC(O)CN1C(=O)C12CC3CC(CC(C3)C1)C2` (some centres not stated): the binding response (% of control) was 96%. Regarding `C=CCN(CC=C)S(=O)(=O)c1ccc(C(=O)Nc2sc3c(c2C(N)=O)CCCCC3)cc1`, the binding response (% of control) was 66% [inhibitor] (active).

`COc1ccc(Cl)cc1NC(=O)CCS(=O)(=O)c1cc2c(cc1C)NC(=O)CO2`: the binding response (% of control) is 104%. Consider `C/C=C/c1ccc(OCCCCN2CCC(C)CC2)c(OC)c1`, for which the binding response (% of control) is 69% [inhibitor] (active). As to `Cc1cccc(OCC(=O)Nc2ccc(C(=O)O)cc2NC(=O)COc2cccc(C)c2)c1`, the binding response (% of control) is 105%. As for `CCc1ccc(-c2cc(C)no2)cc1S(=O)(=O)NCCc1ccc(S(N)(=O)=O)cc1`, the binding response (% of control) was 104%. `CC(=O)N1CCN(CC(C)(C)NS(=O)(=O)c2ccc(C)cc2)CC1`: the binding response (% of control) is 102%. Regarding `COc1ccc(OC)c(/C(C)=N\NC(=O)c2cc3cc(Cl)ccc3n2C)c1`, the binding response (% of control) is 103%. For `COC(C[C@@H]1O[C@@H]1C(=O)[C@H](C)OCc1ccccc1)OC`, the binding response (% of control) was 98%.

Turning to `COc1cccc(C(=O)OCc2cc(=O)oc3c(C)c(C)ccc23)c1OC`, the binding response (% of control) is 103%. The value for `COc1ccc(NC(=O)CCCC2CCCCC2)c(OC)c1` was 97%; that for `Cc1noc(C)c1S(=O)(=O)N(C)Cc1ccccc1` was 3% [inhibitor] (active); that for `COCCOC(=O)C1=C(C)Nc2nc(C)nn2C1c1ccccc1` (configuration not stated) was 97%. The value for `Cc1ccnc(NS(=O)(=O)c2ccc(NC(=O)c3oc4ccccc4c3C)cc2)n1` was 102%. Regarding `CCOc1ccc(C(c2c(C)[nH][nH]c2=O)c2c(C)[nH][nH]c2=O)cc1OCC`, the binding response (% of control) was 152% (active).

For `COc1ccc(CNc2nnnn2C)cc1`, the binding response (% of control) is 51% [inhibitor] (active). In the case of `Cc1ccc(OCC(=O)Nc2ccc3oc(=O)ccc3c2)cc1C`, the binding response (% of control) is 102%. With `CCC(CC)COC(=O)C1=C(C)NC(=O)NC1c1ccc([N+](=O)[O-])cc1` (configuration not stated), the binding response (% of control) is 105%.

Take `O=C(Nc1ccc(S(=O)(=O)Nc2ccccn2)cc1)c1ccccc1`: the binding response (% of control) is 97%.

`CCNS(=O)(=O)c1ccc(CCC(=O)N2CCN(c3cc(Cl)ccc3C)CC2)cc1`: the binding response (% of control) was 103%. The value for `Cc1ccc(-c2ccc(/C=C(\C#N)C(N)=S)o2)c([N+](=O)[O-])c1` was 100%; that for `CCOC(=O)COn1c(=O)c(-c2ccc(OCC)cc2)[n+]([O-])c2ccccc21` was 109%.

As for `COc1ccccc1N1CCN(C(=O)c2ccc(S(=O)(=O)N3CCCCC3)cc2)CC1`, the binding response (% of control) is 102%. `COc1ccccc1N=C(C)C1=C(O)COC1=O`: the binding response (% of control) is 81% [inhibitor] (active). For `CC(=O)c1c(C)oc2ccc(NS(=O)(=O)c3ccccc3)cc12`, the binding response (% of control) is 101%.

In the case of `CN(C)/C=C/c1c(C#N)c(=O)ncn1Cc1ccccc1`, the binding response (% of control) was 103%. For the compound `CCOc1ccccc1NC(=O)C1CCCN(S(=O)(=O)c2ccccc2)C1` (configuration not stated), the binding response (% of control) is 100%.

In the case of `Cc1ccccc1C(=O)Nc1ccc(N2CCCCCC2)cc1`, the binding response (% of control) was 80%. The value for `Cc1ccc(Nc2nc(CSc3nnc(-c4ccncc4)n3-c3ccccc3C)cs2)cc1` was 138% (active); that for `COC(C[C@H](O)CC(=O)[C@@H](C)OCc1ccccc1)OC` was 101%. For the compound `Cc1ccc(-c2noc(C3CCCN(C(=O)c4cccc(Cl)c4)C3)n2)o1` (configuration not stated), the binding response (% of control) is 99%. The value for `COc1ccc(/C=C/c2c(-c3cccc(C)c3)oc3ccc(-c4ccc5c(c4)OCO5)cc23)cc1` was 94%. `CCn1cc(CN2CCN(CC(C)(C)C)C(CCO)C2)c2ccccc21` (configuration not stated): the binding response (% of control) was 107%.

Turning to `O=C1N[C@H](Cc2ccccc2)C(=O)N[C@H]1Cc1cn(S(=O)(=O)c2ccccc2)c2ccccc12`, the binding response (% of control) is 106%. The value for `CCc1nc2nc(C)c(NS(=O)(=O)c3ccc4c(c3)CCCC4)c(=O)n2[nH]1` was 101%; that for `CCN1C(=O)N[C@@H](CCc2ccccc2)C(C(=O)OC)=C1C` was 101%; that for `Cc1csc(NC(=O)CSc2ccc(-c3ccc(F)cc3)nn2)n1` was 100%. The value for `Cc1cc2cc(CNC(=O)c3cccs3)ccc2[nH]1` was 73% [inhibitor] (active). Take `CCSc1nnc(SCC(=O)NNC(=O)c2ccccc2F)s1`: the binding response (% of control) is 101%. As to `COc1ccc(C(=O)NNC(=S)NC(=O)c2ccccc2)cc1`, the binding response (% of control) is 101%. For `CCC(C)[C@H](NC(=O)N1c2ccccc2NC(=O)[C@@H]1C(C)C)C(=O)N[C@@H](Cc1ccccc1)C(=O)O` (some centres not stated), the binding response (% of control) is 101%.

On to `Cn1ccnc1-c1nnn(-c2ccc(F)cc2)n1`, for which the binding response (% of control) was 95%. Next, `COc1ccc(/C=N/Nc2nc(-c3ccc(C)cc3)c(C#N)c(=O)[nH]2)cc1`: 104%.
